Source: PubChem (National Center for Advancing Translational Sciences (NCATS))
This is a sample that favours compounds with a hit; in the whole collection about 19% have one here.
RORgamma inh: inhibitors of mouse ROR gamma transcriptional activity; AID 2551; P51450; Potency, µM (top dose mostly 53.6 µM), most hits filed as inhibitors; hit rate 5.4% among 310,000; Drosophila S2 Gal4-RORgamma UAS-luciferase reporter, 20 h; also: nearly all actives have a fitted effect of over 60% in size
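Luminescence from a UAS-regulated Photinus luciferase reporter in stably transfected Drosophila Schneider cells is measured; decreased signal marks ROR gamma inhibition. Fusion expression is induced by 700 uM copper sulfate for 20 hr.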
Gal4-VP16 FLuc: Gal4-VP16 reporter inhibition counter-screen. Drosophila S2 Gal4-VP16 UAS-luciferase, luminescence, 20 h. Potency, µM (doses to about 53.6 µM), most hits filed as inhibitors. hit rate 3.5% among 310,000. AID 2546;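 also: Gal4-VP16 expression switched on by copper sulfate through the metallothionein promoter; nearly all actives have a fitted effect of over 50% in size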
TDP1 cell CPT: growth inhibition of DT40 Tdp1-/-;hTDP1 cells with camptothecin (screen for TDP1 inhibitors); hit rate 12% among 420,000; chicken DT40 Tdp1-/-;hTDP1 cells + 20 nM CPT, ATP luminescence, 48 h; Potency, µM (doses to about 46.2 µM), usual class: inhibitors; also: nearly all actives have a fitted effect of over 55% in size
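Cell growth measured by CellTiter-Glo luminescence after a minimum 48 h, 37 C compound exposure with 20 nM CPT in Tdp1-knockout DT40 cells stably expressing hTDP1, seeded 400/well; qHTS titration format.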
TDP1 block: TDP1 (human) enzyme inhibition. hit rate 0.28% among 350,000. Potency, µM (highest dose often 130 µM), most hits filed as inhibitors. AID 485290. recombinant TDP1, AlphaScreen DNA substrate cleavage. Q9NUW8; also: nearly all actives have a fitted effect of over 40% in size
Target sequence (Q9NUW8 whole entry, looked up): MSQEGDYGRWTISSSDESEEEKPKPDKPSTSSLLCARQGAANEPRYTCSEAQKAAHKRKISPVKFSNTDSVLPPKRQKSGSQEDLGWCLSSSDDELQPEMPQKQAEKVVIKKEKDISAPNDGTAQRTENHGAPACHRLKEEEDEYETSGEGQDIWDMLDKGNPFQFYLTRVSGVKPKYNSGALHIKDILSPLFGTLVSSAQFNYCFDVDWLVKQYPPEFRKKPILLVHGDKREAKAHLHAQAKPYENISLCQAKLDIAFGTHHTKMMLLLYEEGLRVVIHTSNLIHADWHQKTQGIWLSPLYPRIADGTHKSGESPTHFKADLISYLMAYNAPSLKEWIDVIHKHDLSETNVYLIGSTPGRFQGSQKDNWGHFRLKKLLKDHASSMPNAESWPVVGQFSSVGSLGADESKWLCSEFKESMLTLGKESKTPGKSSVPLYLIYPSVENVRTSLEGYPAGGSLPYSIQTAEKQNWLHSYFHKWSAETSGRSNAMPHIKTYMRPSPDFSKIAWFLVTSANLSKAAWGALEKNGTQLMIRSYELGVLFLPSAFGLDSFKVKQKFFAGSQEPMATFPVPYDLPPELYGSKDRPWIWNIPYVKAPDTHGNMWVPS
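AlphaScreen read-out: signal falls as enzyme removes the 3' tyrosine-FITC from a 5'-biotinylated DNA oligo (15 nM, 5 min, RT). Enzyme was E. coli-made recombinant Tdp1 at 1 nM, exposed to compound for 15 min beforehand; beads 10 ug/ml, 10 min.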
TDP1 cell noCPT: qHTS for Inhibitors of human tyrosyl-DNA phosphodiesterase 1 (TDP1): qHTS in cells in absence of CPT | DT40 Tdp1-/- hTDP1 cells, no CPT, ATP luminescence, 48 h | Potency, µM (top dose mostly 46.2 µM), actives largely listed as inhibitors | hit rate 15% among 420,000 | AID 686978, 2013; also: nearly all actives have a fitted effect of over 55% in size
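Readout: luminescence from CellTiter-Glo after 30 min in the dark at RT. Cells: DT40 Tdp1-/- with stable hTDP1, 400/well. Exposure: compounds alone, ≥48 hr, 37 °C.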
Numbers stand for hits; – = inactive; ? = inconclusive; · = not tested or not shown; [ ] = remark or other dose. Calls follow the shape of the dose curve; as a rule, active = well fitted curve in the direction sought with a large enough effect; inconclusive = small, poorly fitted or top-dose-only effect, or another doubt; inactive = no such curve, though single readings can be large; an effect the other way counts as inactive or inconclusive.

SMILES	RORgamma inh	Gal4-VP16 FLuc	TDP1 cell CPT	TDP1 block	TDP1 cell noCPT
COc1cccc(OC)c1NC(=O)Cc1nn(C)c(=O)c2ccccc12	–	–	?	–	?
CCOc1ccc(N2C(=O)S/C(=C\c3ccc(O)c(OC)c3)C2=O)cc1	–	–	–	·	–
CCn1ccnc1CN1CCC(n2nccc2NC(=O)c2ccccc2OC)CC1	–	–	–	–	–
COC(=O)CN1C(=O)COc2ccc(S(=O)(=O)NCc3ccc(F)cc3)cc21	–	–	–	–	–
CCOc1ccccc1CN1CCC(Oc2cccc(C(=O)NCCOC)c2)CC1	–	–	–	·	–
O=c1c(Cl)c(N2CCN(c3ccccc3)CC2)cnn1C12CC3CC(CC(C3)C1)C2	–	–	26µM	–	23µM
CCOC(=O)c1c(C)[nH]c(C)c1S(=O)(=O)NCC(=O)N1CCN(c2ccccc2OC)CC1	·	·	?	–	–
CC(=O)n1cc([C@H]2C=C(C(=O)N3CCN(Cc4ccccc4)CC3)O[C@@H](OCc3ccc(CO)cc3)C2)c2ccccc21	–	–	7.3µM	–	7.3µM
Cn1c(-c2cccc(OCc3ccccc3)c2)nc2c1c(=O)[nH]c(=O)n2Cc1ccccc1	–	–	21µM	–	16µM
CC1CCN(S(=O)(=O)c2ccc3c(ccn3CCC(=O)N3CCCCC3)c2)CC1	–	–	?	–	6.5µM
Cc1ccc(OCC(=O)Nc2ccccc2Sc2ccccc2)c([N+](=O)[O-])n1	?	?	–	–	?
Cc1cc(C)c(NC(=O)c2ccc(CNS(=O)(=O)c3cc(C(F)(F)F)ccc3Cl)cc2)c(C)c1	–	–	21µM	–	16µM
Cc1ccc(NC(=O)CN2C(=O)c3ccccc3Sc3ncccc32)c(C)c1	·	·	23µM	–	23µM
COc1ccc(-c2cnc3c(NC(C)=O)cc(-c4ccccc4OC)cn23)cc1OC	·	·	12µM	·	–
O=C(/C=C/c1cccc([N+](=O)[O-])c1)c1ccco1	–	?	4.6µM	·	3.7µM
Cc1cc(CN2CCN(c3ccc(F)cc3)CC2)cs1	·	·	?	–	?
Cc1ccc(CNC(=O)CN2C(=O)NC(C)(c3ccccc3Cl)C2=O)cc1 (configuration not stated)	–	–	–	·	–
COc1ccc(CCC(C)N2CCC(CO)(Cc3ccccc3)CC2)cc1 (configuration not stated)	–	–	?	–	?
Cc1ccc(S/C(=N/S(=O)(=O)c2ccc(Cl)cc2)c2ccccc2)cc1	·	·	11µM	–	10µM
Cc1cccc(NC(=O)Nc2cccc(C)n2)n1	?	–	–	–	–
COc1cc2c(cc1OC)C(C)=NC1(CCCCC1)C2	–	–	–	–	–
O=C(CSc1nnc(NC(=O)c2ccco2)s1)NCc1ccc2c(c1)OCO2	–	–	–	–	18µM
CCOC(=O)N1CCN(c2nc3ccccc3nc2C(C#N)C(=O)NCCc2ccccc2)CC1 (configuration not stated)	–	–	16.4µM	–	20.6µM
Cn1c(=NC(=O)CSCC(=O)N2CCCC2)sc2ccccc21	–	–	–	–	–
COc1ccccc1C(=O)Nc1ccccc1N1CCCCC1	–	–	?	·	18µM
SMILES	RORgamma inh	Gal4-VP16 FLuc	TDP1 cell CPT	TDP1 block	TDP1 cell noCPT
COc1ccc(-c2noc(CN(C(=O)c3ccc(OC(C)=O)cc3)C(C)C)n2)cc1OC	–	–	–	–	–
COc1ccc(C2(C)NC(=O)N(CC(=O)c3cc(C)n(C4CC4)c3C)C2=O)cc1 (configuration not stated)	·	·	?	–	?
C#CCSc1nc2ccccc2n1C(=O)c1ccc(S(=O)(=O)N2CCCCC2)cc1	–[10 µM]	–	–	–	–
CS(=O)(=O)c1ccc(-c2cc(Br)sc2-c2ccc(F)cc2)cc1	–	–	–	–	?
S=c1nc2ccccc2c2nc(-c3ccccc3Br)[nH]n12	0.45µM	2.2µM	2.1µM	·	1µM
CC1NC(=O)c2cc3ccccc3cc2-n2c1nc1ccc(F)cc1c2=O (configuration not stated)	·	·	–	·	–
COc1ccc(-c2csc3ncnc(N4CCN(c5ccccc5[N+](=O)[O-])CC4)c23)cc1	–	–	?	–	18.4µM
COc1ccc(-n2c(Cc3cccn3C)nnc2SCC(=O)Nc2ccc(C)c(Cl)c2)cc1	?	11µM	?	–	?
CC(=O)c1ccc(C2C=CC(Oc3ccc(-c4ccccc4)cc3)C(CO)O2)cc1 (configuration not stated)	–[10 µM]	–[10 µM]	·	–[21 µM]	·
O=C(NNC(=S)Nc1ccccc1Cl)c1ccccc1	12.6µM	–	–	–	–
Cc1[nH]c2ccccc2c1/C=N/NC(=O)c1ccccc1	–	–	–	·	?
CCCCn1c(NC(=O)C2CCCCC2)nc2ccccc21	1.3µM	2.8µM	?	–	?
COc1ccc(OC)c(S(=O)(=O)NCCS(=O)(=O)N2CCN(c3ccccc3F)CC2)c1	·	·	?	–	?
COc1ccc(NC(=O)CN(c2ccccc2C)S(C)(=O)=O)c(OC)c1	–[1.91 µM]	–	–	·	–
CCOn1c(=O)c(-c2cc(OC)ccc2OC)[n+]([O-])c2ccccc21	–	–	–	·	–
COc1ccc(NC(=O)CN(C)C(=O)c2cc(-c3ccccc3)nc3ccccc23)cc1	·	·	?	·	15µM
COc1cccc(CN(C)c2nc(-c3cccs3)nc3ccccc23)c1	–[10 µM]	–	18µM	–	21µM
Brc1ccccc1CN1CCN(Cc2c[nH]c3ccccc23)CC1	·	·	0.52µM	·	1.5µM
CN(C)c1cc(O)c(C(=S)Nc2ccccc2)c(N(C)C)c1	?	–	16µM	–	?
C=CCn1c(NC)cc(=O)n(C)c1=O	–	–	–	–	–
COc1cc(-c2cnc3c(NC=O)cc(-c4ccccc4Cl)cn23)cc(OC)c1OC	·	·	0.82µM	·	1.03µM
N#CCc1ccc(NS(=O)(=O)c2ccc(C3CCCCC3)cc2)cc1	–	?	23.1µM	–	14.6µM
O=C(NCc1ccco1)c1ccccc1-c1ccc(C(F)(F)F)cc1	?	–	–	–	?
COc1cc(C(=O)Nc2ccc(Br)cc2C(=O)c2cc(OC)c(OC)c(OC)c2)cc(OC)c1OC	–	–	13µM	–	3.7µM
CC(=O)NC(Cc1cnc[nH]1)C(=O)O (configuration not stated)	–	–	?	–	–
CCOc1ccc(S(=O)(=O)N(C)c2ccc(OCC(=O)NCC3CCCO3)cc2)cc1 (configuration not stated)	–	–	–	–	–
CCCCN(CCCNC(=O)c1cc(Nc2ccc(OC)c(OC)c2)nc2ccccc12)Cc1ccccc1	·	·	16µM	–	21µM
